From the supplement of paper PMC11732987, “Enantioselective OTUD7B fragment discovery through chemoproteomics screening and high-throughput optimisation” (Communications Chemistry, 2025)

Legend:
Assay in all cases: log2 ratio of Biotin-Ahx-Ub-VS probe labelling (fragment/DMSO); higher = less target engagement (more negative = stronger competition), active = hit call of the paper (q ≤ 0.05, log2 ratio ≤ -1)
Settings in all cases: compound concentration: 200 uM; treatment time: 3 h
[1] = molecular target: T1, USP42 (UniProt Q9H9J4)
T1 sequence (whole entry): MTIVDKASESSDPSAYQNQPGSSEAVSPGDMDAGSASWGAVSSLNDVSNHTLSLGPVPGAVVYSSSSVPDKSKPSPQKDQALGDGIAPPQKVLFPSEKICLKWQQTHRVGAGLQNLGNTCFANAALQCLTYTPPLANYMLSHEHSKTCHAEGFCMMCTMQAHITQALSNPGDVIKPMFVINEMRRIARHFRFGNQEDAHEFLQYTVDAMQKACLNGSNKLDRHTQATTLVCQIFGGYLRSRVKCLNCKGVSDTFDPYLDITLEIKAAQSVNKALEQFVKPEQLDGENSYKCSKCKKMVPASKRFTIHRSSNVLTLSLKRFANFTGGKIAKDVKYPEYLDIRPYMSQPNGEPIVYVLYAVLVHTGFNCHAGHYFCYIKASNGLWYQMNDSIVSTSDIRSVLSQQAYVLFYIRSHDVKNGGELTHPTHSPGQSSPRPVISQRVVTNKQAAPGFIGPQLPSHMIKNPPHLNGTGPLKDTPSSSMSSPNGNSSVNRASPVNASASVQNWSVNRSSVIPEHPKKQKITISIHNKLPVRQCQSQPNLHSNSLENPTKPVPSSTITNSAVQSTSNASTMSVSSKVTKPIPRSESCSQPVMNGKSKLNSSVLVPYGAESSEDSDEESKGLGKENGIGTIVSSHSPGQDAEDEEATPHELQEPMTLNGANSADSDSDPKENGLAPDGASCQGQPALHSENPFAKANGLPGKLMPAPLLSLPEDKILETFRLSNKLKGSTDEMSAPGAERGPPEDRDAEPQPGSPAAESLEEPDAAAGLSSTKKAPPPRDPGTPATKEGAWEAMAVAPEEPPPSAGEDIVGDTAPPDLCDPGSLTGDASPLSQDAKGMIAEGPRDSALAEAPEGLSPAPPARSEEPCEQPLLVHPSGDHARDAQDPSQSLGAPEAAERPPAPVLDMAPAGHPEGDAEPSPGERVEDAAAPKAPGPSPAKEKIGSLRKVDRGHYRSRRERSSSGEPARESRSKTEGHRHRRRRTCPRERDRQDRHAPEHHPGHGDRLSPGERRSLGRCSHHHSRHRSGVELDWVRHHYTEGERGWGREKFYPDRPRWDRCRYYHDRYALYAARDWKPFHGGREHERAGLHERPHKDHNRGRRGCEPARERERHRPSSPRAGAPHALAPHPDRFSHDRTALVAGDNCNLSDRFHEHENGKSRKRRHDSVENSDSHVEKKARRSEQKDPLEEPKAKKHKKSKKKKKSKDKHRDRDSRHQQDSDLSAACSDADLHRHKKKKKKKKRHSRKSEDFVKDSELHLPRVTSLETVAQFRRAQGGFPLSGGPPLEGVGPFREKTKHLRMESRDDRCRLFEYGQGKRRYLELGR
Summary of the method: (§1)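 HEK293T lysate, 495 µg per sample in Tris/CHAPS/IGEPAL buffer with protease inhibitors, was treated in triplicate with fragment at 200 µM or vehicle for 3 h and then with Biotin-Ahx-Ub-VS at 0.5 µM final for 1 h. Labelled DUBs were NeutrAvidin-enriched, digested with LysC and trypsin, and run by diaPASEF LC-MS/MS. Spectronaut label-free quantities were global-median-normalised, and values are average log2 fragment/vehicle ratios by unpaired t-test on proteins with ≥2 unique peptides.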

[2] = molecular target: USP46 (UniProt P62068)
Summary of the method: as §1

[3] = molecular target: T2, USP47 (UniProt Q96K76)
T2 sequence (whole entry): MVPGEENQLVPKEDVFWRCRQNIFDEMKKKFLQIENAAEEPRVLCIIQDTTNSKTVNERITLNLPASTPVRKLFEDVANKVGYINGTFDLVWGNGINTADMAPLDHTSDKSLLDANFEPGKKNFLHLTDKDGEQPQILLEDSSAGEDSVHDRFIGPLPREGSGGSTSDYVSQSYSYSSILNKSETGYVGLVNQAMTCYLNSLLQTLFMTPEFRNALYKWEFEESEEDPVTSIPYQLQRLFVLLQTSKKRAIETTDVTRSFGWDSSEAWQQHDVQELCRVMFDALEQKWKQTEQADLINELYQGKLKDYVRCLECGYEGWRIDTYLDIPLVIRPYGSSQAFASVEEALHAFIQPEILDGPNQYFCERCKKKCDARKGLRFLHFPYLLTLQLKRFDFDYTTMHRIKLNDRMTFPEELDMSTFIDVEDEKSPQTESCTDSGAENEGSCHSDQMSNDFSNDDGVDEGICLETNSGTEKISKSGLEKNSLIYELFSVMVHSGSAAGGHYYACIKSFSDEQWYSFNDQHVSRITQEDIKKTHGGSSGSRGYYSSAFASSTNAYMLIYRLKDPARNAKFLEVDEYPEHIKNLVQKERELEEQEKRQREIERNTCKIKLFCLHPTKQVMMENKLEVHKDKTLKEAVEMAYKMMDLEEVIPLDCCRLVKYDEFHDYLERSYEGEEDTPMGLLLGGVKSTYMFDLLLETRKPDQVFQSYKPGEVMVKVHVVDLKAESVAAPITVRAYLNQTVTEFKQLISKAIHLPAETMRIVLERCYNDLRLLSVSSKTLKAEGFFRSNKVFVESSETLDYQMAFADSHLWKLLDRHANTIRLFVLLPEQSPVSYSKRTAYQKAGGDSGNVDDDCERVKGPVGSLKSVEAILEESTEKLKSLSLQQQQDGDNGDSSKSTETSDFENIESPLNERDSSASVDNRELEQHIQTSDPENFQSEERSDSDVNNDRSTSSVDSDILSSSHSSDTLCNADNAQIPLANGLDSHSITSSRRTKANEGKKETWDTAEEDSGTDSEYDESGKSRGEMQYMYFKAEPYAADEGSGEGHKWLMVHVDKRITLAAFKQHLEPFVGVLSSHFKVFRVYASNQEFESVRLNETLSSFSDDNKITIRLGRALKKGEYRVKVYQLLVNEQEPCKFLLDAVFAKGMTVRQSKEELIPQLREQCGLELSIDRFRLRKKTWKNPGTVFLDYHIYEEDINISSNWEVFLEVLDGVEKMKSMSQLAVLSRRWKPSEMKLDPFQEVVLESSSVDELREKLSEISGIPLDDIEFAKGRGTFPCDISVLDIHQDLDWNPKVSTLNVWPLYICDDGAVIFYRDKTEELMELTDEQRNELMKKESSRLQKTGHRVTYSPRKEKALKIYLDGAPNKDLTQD
Summary of the method: as §1

[4] = molecular target: T3, USP48 (UniProt Q86UV5)
T3 sequence (whole entry): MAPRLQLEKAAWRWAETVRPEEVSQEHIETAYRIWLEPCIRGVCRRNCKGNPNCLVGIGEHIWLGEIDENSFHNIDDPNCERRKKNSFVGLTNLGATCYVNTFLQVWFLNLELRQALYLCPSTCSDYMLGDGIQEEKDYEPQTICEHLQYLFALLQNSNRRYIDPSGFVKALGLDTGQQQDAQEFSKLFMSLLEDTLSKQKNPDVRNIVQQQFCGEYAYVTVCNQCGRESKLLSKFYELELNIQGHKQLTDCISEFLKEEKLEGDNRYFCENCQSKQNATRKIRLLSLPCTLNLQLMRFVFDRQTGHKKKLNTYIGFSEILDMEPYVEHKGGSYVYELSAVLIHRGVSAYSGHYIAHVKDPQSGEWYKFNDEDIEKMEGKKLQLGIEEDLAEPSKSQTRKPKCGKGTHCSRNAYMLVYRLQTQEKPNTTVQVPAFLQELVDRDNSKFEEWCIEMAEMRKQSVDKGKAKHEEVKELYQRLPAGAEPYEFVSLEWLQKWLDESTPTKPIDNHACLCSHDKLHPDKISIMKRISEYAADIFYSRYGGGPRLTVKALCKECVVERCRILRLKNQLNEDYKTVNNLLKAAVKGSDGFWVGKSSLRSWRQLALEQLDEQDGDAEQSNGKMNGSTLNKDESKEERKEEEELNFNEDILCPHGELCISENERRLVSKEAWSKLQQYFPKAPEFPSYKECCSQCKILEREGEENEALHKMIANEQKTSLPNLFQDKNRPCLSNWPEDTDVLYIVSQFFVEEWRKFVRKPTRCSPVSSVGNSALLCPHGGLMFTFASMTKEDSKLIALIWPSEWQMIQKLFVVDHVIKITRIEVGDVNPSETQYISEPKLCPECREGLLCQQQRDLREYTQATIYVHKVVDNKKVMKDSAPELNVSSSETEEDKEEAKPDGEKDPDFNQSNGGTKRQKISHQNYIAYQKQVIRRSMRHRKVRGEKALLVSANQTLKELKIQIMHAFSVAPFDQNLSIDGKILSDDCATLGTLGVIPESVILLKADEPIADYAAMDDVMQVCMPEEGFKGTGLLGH
Summary of the method: as §1

[5] = molecular target: T4, USP5 (UniProt P45974)
T4 sequence (whole entry): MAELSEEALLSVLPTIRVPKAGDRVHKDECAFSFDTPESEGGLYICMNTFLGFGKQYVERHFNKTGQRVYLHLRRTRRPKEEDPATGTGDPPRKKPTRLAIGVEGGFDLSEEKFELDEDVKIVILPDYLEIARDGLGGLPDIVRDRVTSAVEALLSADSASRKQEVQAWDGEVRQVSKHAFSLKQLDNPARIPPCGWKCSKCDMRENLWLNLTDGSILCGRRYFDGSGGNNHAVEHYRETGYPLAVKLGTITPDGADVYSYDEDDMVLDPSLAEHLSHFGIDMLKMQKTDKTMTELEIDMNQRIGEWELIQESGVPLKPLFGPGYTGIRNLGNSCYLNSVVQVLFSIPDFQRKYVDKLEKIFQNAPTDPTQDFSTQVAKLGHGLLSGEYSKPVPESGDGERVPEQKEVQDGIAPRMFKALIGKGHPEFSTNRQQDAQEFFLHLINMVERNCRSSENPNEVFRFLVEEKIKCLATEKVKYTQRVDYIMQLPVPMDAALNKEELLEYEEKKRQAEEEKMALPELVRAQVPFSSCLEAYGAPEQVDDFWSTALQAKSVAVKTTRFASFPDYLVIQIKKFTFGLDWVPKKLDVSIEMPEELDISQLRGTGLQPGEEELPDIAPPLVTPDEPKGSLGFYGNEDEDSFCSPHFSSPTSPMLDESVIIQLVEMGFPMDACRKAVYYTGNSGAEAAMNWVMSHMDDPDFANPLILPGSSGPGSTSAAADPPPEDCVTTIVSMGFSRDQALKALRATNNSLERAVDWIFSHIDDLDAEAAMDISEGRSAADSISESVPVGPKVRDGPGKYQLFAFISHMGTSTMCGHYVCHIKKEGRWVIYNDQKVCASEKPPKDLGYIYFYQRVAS
Summary of the method: as §1

[6] = molecular target: USP54 (UniProt Q70EL1)
Summary of the method: as §1

[7] = molecular target: USP7 (UniProt Q93009)
Summary of the method: as §1

[8] = molecular target: T5, USP8 (UniProt P40818)
T5 sequence (whole entry): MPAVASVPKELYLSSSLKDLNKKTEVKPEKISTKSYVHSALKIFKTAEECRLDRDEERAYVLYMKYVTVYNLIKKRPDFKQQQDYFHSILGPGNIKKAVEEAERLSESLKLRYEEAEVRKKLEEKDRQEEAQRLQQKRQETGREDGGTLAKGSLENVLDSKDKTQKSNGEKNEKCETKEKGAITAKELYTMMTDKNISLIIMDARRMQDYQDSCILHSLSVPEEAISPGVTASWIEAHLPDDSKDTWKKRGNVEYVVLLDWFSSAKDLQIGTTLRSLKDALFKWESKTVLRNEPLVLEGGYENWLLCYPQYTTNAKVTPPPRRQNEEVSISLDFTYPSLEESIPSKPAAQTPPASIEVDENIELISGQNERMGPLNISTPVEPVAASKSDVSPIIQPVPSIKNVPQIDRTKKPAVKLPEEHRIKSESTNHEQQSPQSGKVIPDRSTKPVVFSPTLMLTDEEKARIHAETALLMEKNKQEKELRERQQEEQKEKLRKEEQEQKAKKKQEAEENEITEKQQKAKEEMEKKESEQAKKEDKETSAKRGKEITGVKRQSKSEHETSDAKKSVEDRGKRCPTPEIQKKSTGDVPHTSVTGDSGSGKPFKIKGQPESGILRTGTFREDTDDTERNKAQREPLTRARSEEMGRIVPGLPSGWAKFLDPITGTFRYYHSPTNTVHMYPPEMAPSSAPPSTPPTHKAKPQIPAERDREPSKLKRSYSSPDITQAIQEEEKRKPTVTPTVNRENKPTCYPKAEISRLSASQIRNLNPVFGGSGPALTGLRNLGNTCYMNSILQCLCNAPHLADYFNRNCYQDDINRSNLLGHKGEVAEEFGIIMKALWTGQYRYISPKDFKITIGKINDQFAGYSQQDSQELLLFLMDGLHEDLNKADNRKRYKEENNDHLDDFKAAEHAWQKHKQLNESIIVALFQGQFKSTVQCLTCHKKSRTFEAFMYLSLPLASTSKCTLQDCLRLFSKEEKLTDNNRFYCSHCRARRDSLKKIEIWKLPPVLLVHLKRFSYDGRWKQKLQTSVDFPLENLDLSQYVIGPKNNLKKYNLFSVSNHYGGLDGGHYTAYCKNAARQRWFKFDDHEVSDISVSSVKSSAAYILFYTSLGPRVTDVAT
Summary of the method: as §1

Measured: log2 ratio of Biotin-Ahx-Ub-VS probe labelling

Sequence of USP54 (Q70EL1 whole entry): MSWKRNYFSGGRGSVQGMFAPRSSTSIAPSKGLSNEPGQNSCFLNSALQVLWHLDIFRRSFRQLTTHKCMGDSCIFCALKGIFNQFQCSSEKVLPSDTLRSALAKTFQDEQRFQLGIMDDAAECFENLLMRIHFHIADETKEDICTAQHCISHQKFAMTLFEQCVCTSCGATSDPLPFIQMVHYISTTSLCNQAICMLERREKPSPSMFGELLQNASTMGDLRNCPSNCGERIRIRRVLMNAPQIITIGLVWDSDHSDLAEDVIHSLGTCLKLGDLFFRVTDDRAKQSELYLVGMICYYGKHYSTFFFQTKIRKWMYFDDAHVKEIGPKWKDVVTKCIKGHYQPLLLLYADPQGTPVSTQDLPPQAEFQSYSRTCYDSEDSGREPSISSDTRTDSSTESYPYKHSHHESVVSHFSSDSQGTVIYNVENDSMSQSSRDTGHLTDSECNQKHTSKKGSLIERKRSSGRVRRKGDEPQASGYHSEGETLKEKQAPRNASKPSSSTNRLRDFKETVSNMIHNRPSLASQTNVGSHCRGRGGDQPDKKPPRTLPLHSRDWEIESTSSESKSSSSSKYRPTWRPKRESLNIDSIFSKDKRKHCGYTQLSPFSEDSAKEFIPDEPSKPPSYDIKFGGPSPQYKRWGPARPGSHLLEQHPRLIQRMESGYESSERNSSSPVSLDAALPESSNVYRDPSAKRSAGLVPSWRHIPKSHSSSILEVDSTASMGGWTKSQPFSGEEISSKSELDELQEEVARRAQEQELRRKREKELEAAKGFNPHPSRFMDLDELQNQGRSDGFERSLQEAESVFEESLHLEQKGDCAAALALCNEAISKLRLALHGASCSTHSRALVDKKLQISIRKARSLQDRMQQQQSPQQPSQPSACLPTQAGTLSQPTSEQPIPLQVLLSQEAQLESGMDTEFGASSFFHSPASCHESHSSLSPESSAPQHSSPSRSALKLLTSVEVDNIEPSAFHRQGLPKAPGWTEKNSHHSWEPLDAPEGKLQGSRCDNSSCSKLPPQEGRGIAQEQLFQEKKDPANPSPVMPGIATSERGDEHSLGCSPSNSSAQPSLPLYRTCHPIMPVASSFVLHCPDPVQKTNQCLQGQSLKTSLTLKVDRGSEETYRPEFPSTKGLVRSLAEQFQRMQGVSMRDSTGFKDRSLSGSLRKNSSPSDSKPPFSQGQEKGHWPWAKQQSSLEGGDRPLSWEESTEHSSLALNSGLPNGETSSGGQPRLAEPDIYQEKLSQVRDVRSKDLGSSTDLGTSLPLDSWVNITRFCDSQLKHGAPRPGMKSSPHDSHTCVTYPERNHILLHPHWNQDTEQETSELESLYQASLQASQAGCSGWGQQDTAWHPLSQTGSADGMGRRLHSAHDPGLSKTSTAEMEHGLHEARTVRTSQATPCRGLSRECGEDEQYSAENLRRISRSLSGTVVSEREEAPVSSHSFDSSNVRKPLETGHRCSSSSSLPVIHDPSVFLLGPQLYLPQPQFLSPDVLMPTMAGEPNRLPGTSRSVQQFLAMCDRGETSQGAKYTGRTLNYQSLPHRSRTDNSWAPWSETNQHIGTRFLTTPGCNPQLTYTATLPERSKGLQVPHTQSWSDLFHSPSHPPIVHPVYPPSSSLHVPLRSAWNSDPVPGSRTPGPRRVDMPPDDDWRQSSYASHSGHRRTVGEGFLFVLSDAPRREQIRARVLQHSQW
Sequence of USP7 (Q93009 whole entry, looked up): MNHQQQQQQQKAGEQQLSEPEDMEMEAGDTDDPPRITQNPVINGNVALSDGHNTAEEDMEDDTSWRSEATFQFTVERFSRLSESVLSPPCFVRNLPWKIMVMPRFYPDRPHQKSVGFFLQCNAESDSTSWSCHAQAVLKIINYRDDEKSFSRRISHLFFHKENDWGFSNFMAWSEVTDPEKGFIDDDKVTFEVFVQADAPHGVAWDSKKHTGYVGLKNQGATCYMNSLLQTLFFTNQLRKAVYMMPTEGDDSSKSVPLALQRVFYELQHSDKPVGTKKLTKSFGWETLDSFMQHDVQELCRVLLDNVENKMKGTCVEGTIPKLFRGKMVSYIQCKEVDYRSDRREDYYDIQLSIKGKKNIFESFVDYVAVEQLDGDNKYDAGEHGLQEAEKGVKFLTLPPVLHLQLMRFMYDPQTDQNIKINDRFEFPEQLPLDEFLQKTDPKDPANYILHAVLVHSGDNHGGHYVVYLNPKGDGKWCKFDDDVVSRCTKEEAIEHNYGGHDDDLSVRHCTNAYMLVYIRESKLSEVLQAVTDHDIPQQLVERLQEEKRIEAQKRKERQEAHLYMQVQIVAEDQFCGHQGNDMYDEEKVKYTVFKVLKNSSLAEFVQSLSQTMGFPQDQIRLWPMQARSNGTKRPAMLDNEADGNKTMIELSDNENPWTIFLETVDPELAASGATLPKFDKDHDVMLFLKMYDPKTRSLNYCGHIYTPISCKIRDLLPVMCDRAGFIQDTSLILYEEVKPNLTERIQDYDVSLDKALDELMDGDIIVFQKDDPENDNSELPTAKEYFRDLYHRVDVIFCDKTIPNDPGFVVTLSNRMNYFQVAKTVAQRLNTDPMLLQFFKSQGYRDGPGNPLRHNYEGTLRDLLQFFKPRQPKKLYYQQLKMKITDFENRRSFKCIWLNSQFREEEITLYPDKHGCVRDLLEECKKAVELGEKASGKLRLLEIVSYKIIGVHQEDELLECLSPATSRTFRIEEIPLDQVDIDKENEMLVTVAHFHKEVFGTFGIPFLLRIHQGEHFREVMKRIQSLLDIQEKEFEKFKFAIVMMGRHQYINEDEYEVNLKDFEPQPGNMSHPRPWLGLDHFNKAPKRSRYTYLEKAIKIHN
Sequence of USP46 (P62068 whole entry): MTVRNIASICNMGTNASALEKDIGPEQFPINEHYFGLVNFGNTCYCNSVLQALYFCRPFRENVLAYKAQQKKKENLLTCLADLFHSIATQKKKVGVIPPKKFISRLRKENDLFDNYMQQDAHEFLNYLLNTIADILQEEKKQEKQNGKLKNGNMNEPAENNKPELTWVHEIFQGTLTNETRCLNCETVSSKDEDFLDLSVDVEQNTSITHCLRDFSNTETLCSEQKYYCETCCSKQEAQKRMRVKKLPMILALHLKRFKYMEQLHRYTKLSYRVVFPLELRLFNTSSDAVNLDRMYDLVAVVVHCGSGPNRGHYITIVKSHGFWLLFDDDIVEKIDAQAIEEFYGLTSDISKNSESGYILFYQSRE

O=C(CCl)N1CCOCC1C1CC1 (stereo not drawn)
inactive: [1] -0.112 | [2] 0.00778 | [3] -0.0311 | [4] 0.0155 | [5] 0.147 | [6] 0.967 | [7] -0.145 | [8] -0.168
